These results are taken from PubChem BioAssay (NCI).

Assay [1] is described as follows: NCI Yeast Anticancer Drug Screen. Data for the rad50 strain (AID 155).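 Note: 0% = growth of vehicle-only cultures of the same strain.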 The settings on record: S. cerevisiae rad50 strain growth inhibition; at 50.0 µM; stronger effect = higher value. The essentials: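 Cells are treated with compound, grown, and their growth is then scored against vehicle-only cultures of the same repair-deficient yeast strain.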
A short description of assay [2]: NCI Yeast Anticancer Drug Screen. Data for the mec2-1 strain (AID 157). As to conditions: S. cerevisiae mec2-1 strain, at 50.0 µM, stronger effect = higher value. Summed up:
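Strain: mec2-1 (DNA repair/cell cycle alteration). Compound exposure, then growth measured; inhibition expressed relative to vehicle.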

A short description of assay [3]: NCI Yeast Anticancer Drug Screen. Data for the sgs1 mgt1 strain (AID 161).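 Note: 0% = growth of cultures given vehicle only.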 As to conditions: S. cerevisiae sgs1 mgt1 strain, at 50.0 µM, stronger effect = higher value. The essentials: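 Read-out: growth inhibition vs vehicle controls. Cells: mutant yeast strain deficient in DNA damage repair.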
Assay [4] can be described thus: NCI Yeast Anticancer Drug Screen. Data for the cln2 rad14 strain (AID 165).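 Note: 0% = growth equal to vehicle treated cultures.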 The settings on record: S. cerevisiae cln2 rad14 strain, at 50.0 µM, stronger effect = higher value. The essentials:
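Compounds are applied to the cln2 rad14 yeast strain, and growth is then compared with that of vehicle-treated cultures to give inhibition.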

The nature of assay [5]: NCI Yeast Anticancer Drug Screen. Data for the bub3 strain (AID 167). As to conditions: S. cerevisiae bub3 mutant strain, at 50.0 µM, stronger effect = higher value. The essentials:
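Part of a panel of yeast mutants defective in DNA damage repair or cell cycle regulation. Each strain is grown with compound, and inhibition is calculated relative to solvent-treated cultures.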

Assay [6] in a line: NCI Yeast Anticancer Drug Screen. Data for the mlh1 rad18 strain (AID 175). As to conditions: S. cerevisiae mlh1 rad18 strain growth inhibition; at 50.0 µM; stronger effect = higher value. Summed up:
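Read-out is yeast growth inhibition, calculated against vehicle-only controls. The compound was applied to a strain engineered with DNA damage repair alterations.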

This is part of a sample that, as a whole, favours compounds with a hit. Of some 79,000 tested, about 15% had one in any assay. A number with no mark means an inactive call. Calls of active or inactive are those of the source. Cut-off read from the data, not from the text of the source: active = growth inhibition above about 70%; inactive = the rest.

With `CCCCCCCCCC1OC(C)C(C)O1` (stereo unspecified), the growth inhibition in assay [1] was 24.6%; in assay [2], 7.55%; in assay [3] it was 16.3%; in assay [4], -19.1%; in assay [5], 1.55%; in assay [6], 29.4%.
For `CC(C)(C)OC(=O)C1=C2C=C(O)C=CC2(C)N(Cc2ccccc2)C1=N` (stereo unspecified), the growth inhibition in assay [1] is -23.9%; in assay [2] it was -55.5%; in assay [3], -36%; in assay [4] it was -36.2%; in assay [5], -24.6%; in assay [6], -50.2%.
As to `CC(C)(CO)NCC(O)CS(=O)(=O)O` (stereo unspecified), the growth inhibition was -30.8% in assay [1]; -16.6% in assay [2]; -9% in assay [3]; -61% in assay [4]; 4.25% in assay [5]; 0.4% in assay [6].
Consider `C1Cc2nnnn2C1`, for which the growth inhibition was -7.4% in assay [1]; -20.1% in assay [2]; 0.9% in assay [3]; -2.85% in assay [4]; -7.95% in assay [5]; 12.6% in assay [6].
With `NC(N)=NCCCCNCCCN=C(N)N`, the growth inhibition in assay [1] is -23.2%; in assay [2], -42.8%; in assay [3] it was 1.55%; in assay [4], 3.35%; in assay [5] it was -16.4%; in assay [6], -15.7%.
With `COc1cc(C2CC=CCC2C(=O)O)cc(OC)c1OC` (stereo unspecified), the growth inhibition in assay [1] was -13.6%; in assay [2], 2.4%; in assay [3], -0.65%; in assay [4], 7.95%; in assay [5], -0.25%; in assay [6] it was 0.9%.
`O=C1NC(=O)C(=Nc2cccc3c(=O)[nH][nH]c(=O)c23)C(c2nc3ccccc3s2)C1=O` (stereo unspecified): the growth inhibition was 20.2% in assay [1]; -9.7% in assay [2]; -12.8% in assay [3]; 8.7% in assay [4]; -3.05% in assay [5]; 4.7% in assay [6].
Regarding `COc1ccccc1Nc1n[nH]c(=S)s1`, the growth inhibition was 11.5% in assay [1]; -5.9% in assay [2]; 58.5% in assay [3]; 16.9% in assay [4]; 14.1% in assay [5]; 5.05% in assay [6].
Turning to `S=c1sc2c(Cl)nc(Cl)nc2n1-c1ccccc1`, the growth inhibition in assay [1] was -17.2%; in assay [2], -4.95%; in assay [3], -13.6%; in assay [4], -1%; in assay [5] it was 9.65%; in assay [6], -11.2%.
In the case of `CCCSc1nc2c(c(=O)n(C)c(=O)n2C)n1C`, the growth inhibition was 7.85% in assay [1]; 15.2% in assay [2]; 10.2% in assay [3]; -9.3% in assay [4]; 9.15% in assay [5]; 6.5% in assay [6].
Consider `CC(C)=CCSC(N)N`, for which the growth inhibition was 14.4% in assay [1]; 21.1% in assay [2]; 24.1% in assay [3]; 9.35% in assay [4]; 17.4% in assay [5]; -1.7% in assay [6].
Take `O=C(Nc1cccc2ccccc12)Oc1ccc(Br)cc1Br`: the growth inhibition is 84.1% (active) in assay [1]; 71.2% (active) in assay [2]; 93.3% (active) in assay [3]; 30.2% in assay [4]; 54.1% in assay [5]; 92.7% (active) in assay [6].
On to `CN(C)c1nc(=O)c2c(ccc3ccccc32)o1`, for which the growth inhibition was 26.2% in assay [1]; 24.3% in assay [2]; 7.6% in assay [3]; 14.7% in assay [4]; 0.55% in assay [5]; -3.7% in assay [6].
For the compound `COc1ccc(-c2nnc(-c3ccc(OC)cc3)nn2)cc1`, the growth inhibition in assay [1] was 1.8%; in assay [2], 15.7%; in assay [3], -7.1%; in assay [4], -11.8%; in assay [5], 4.2%; in assay [6] it was -3%.
Take `CCOC(=O)C1Sc2c(c(=O)n(C)c3ccccc23)C1=O` (stereo unspecified): the growth inhibition in assay [1] is 34.1%; in assay [2] it was 36.6%; in assay [3] it was 34.1%; in assay [4], 40.7%; in assay [5], -8.45%; in assay [6] it was 41.2%.
Consider `COc1ccc2oc(=O)c(-c3csc(-c4ccccc4)n3)cc2c1`, for which the growth inhibition is 13.6% in assay [1]; 5.85% in assay [2]; -5.5% in assay [3]; 1.25% in assay [4]; -24.4% in assay [5]; -45.2% in assay [6].
Turning to `COc1cc(C=O)ccc1OC(=O)Nc1cccc(Cl)c1C`, the growth inhibition in assay [1] was -0.55%; in assay [2], 18.6%; in assay [3], 15.8%; in assay [4], 1.9%; in assay [5], 37.2%; in assay [6], 17.8%.
`CCCCCCCCOCC1S(=O)(=O)OCCOS1(=O)=O`: the growth inhibition was -48.2% in assay [1]; -17.6% in assay [2]; -50.7% in assay [3]; -53.8% in assay [4]; -24.4% in assay [5]; -2.3% in assay [6].
Consider `C[S+]1Cc2nc3ccccc3n2C1c1c(F)cccc1F` (stereo unspecified), for which the growth inhibition in assay [1] was 4.65%; in assay [2], -19.2%; in assay [3], -1.75%; in assay [4], 12.8%; in assay [5], -14.7%; in assay [6], 2.35%.
Consider `CCCCCC(=O)N1CCOCC1`, for which the growth inhibition was 11.2% in assay [1]; 10.8% in assay [2]; 5.6% in assay [3]; -6.35% in assay [4]; -21.4% in assay [5]; 9% in assay [6].
Take `Cc1cc(O)c(C(C)C)cc1N=Cc1ccccc1O`: the growth inhibition in assay [1] is -38.4%; in assay [2], -23.6%; in assay [3] it was -58.2%; in assay [4], -29.7%; in assay [5], -21.6%; in assay [6] it was -5.8%.
